Laboratory results reported in PubChem BioAssay (NCI).
Several values for one entry are separate records, joined by “and”; a condition that tells them apart may be missing. Equal entries are not always repeated. This is part of a sample that, as a whole, favours compounds with a hit. Of some 83,000 tested, about 20% had one in any assay.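 Plates (96-well) were seeded with cells, treated with compound at one concentration, and incubated for 48 hours before percent growth was determined.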 Unmarked numbers belong to inactive results. Activity calls are given as the source filed them. How the source made its calls: active means growth percent below 10; inactive means the rest.

The compounds below were run on OVCAR-8 ovarian (assay: NCI-60 one-dose screen, 48 h (100 = growth as untreated, 0 = no growth, -100 = all killed)). Conditions: 10 µM unless noted.

**Q.** `CN(C)C(=O)c1cc2cnc(Nc3ccc(-c4csc5c(=S)cc(N6CCOCC6)oc45)cc3)nc2n1C1CCCC1` was tested. Which growth did it give?
**A.** 7.87% (active)

**Q.** Which growth does the source give for `CN1CCN(c2ccc(/C=C/C(=O)c3ccc(O)cc3)cc2)CC1` here?
**A.** 95.9%

**Q.** Which growth does the source give for `CCCCC(NC(=O)CN1C(=O)/C(=C/C(C)=C/c2ccccc2)SC1=S)C(=O)O` (stereo not drawn) here?
**A.** 102%

**Q.** For `CC1(Cc2ccccc2)CC2=C(C(=O)O1)C(c1ccccc1)NC(=O)N2` (stereo not drawn), which growth is on record?
**A.** 104%

**Q.** With `COc1ccc(-c2nc(Cl)c3c(C)nn(-c4ccc(F)cc4)c3n2)cc1` as the compound, how does the growth read?
**A.** 99.2%

**Q.** How did the growth turn out when `CCCCn1c(C(=O)c2c[nH]c3ccccc23)n[nH]c1=S` was run?
**A.** 93.1%

**Q.** How did the growth turn out when `COc1ccc(/C=C2\COc3ccc(O)c(O)c3C2=O)c(OC)c1OC` was run?
**A.** 8.41% (active)

**Q.** How did the growth turn out when `C=C(CN1CC=CCC1)[C@@H]1CC[C@]2(COC(C)=O)CC[C@]3(C)[C@H](CC[C@@H]4[C@@]5(C)CC[C@H](O)C(C)(C)[C@@H]5CC[C@]43C)[C@@H]12` was run?
**A.** 96.1%

**Q.** Which growth does the source give for `O=[N+]([O-])c1ccc(S(=O)Cc2ccccc2)c([N+](=O)[O-])c1` (stereo not drawn) here?
**A.** 45.8% and 94.9%

**Q.** `O=C(Cn1cc(CN2CCN(c3ccnc4cc(Cl)ccc34)CC2)nn1)Nc1cccc([N+](=O)[O-])c1` was tested. Which growth did it give?
**A.** 74.7%

**Q.** With `Nc1n[nH]c2cccc(C#Cc3cccc(NC(=O)c4ccc(N5CCOCC5)c(C(F)(F)F)c4)c3)c12` as the compound, how does the growth read?
**A.** 10.7%

**Q.** How did the growth turn out when `COC1=CC(=O)C(OC)=C(O)C1=O` was run?
**A.** 103%

**Q.** Which growth does the source give for `CONC1=Nc2cc(NC(N)=NCc3ccccc3)c(N(C)C3CCCCC3)cc2OC1` here?
**A.** 83.9%
